From PubChem BioAssay (EPA / NIEHS)
Results filed as inconclusive are left out. More than one record can exist for a structure, and the calls need not agree. The source made the active and inactive calls. The calls were made as follows: active = hit-call score of the fitted dose curve at least 0.9, where 1 is the maximum; inconclusive = response in the unintended direction; inactive = score below 0.9.

Tested on: not listed separately
Assay: STM_H9_OrnCyssISnorm_ratio: Stemina devTOX quickPredict H9 human embryonic stem cell (hESC)-based Assay for Ornithine (ORN):Cystine (CYSS) Ratio (AID 2283714)
In short: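 Undifferentiated H9 hESCs exposed 72 h, media and compound replaced every 24 h; final 24-h conditioned media deproteinized and analysed by UPLC-HRMS against C13 spike-ins. Value is the internal-standard-normalized ORN/CYSS ratio versus 0.1% DMSO.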

| SMILES | outcome | AC50 |
| --- | --- | --- |
| S=C([S-])NCCNC(=S)[S-].[Mn+2] | inactive |  |
| Cc1nn(C)c(Oc2ccccc2)c1C=NOCc1ccc(C(=O)OC(C)(C)C)cc1 |  | 0.0589 µM (active) |
| C#CCOC(=O)[C@@H](C)Oc1ccc(Oc2ncc(Cl)cc2F)cc1 |  | 86.9 µM (active) |
| CCN(Cc1c(F)cccc1Cl)c1c([N+](=O)[O-])cc(C(F)(F)F)cc1[N+](=O)[O-] | inactive |  |
| CCNc1nc(N)nc(Cl)n1 | inactive |  |
| O=C(Nc1ccc([N+](=O)[O-])cc1Cl)c1cc(Cl)ccc1O | inactive |  |
| CN(C)C(=O)Nc1ccc(Cl)c(Cl)c1 |  | 82.4 µM (active) |
| COC(=O)CSc1cc(N=c2sc(=O)n3n2CCCC3)c(F)cc1Cl |  | 80 µM (active) |
| N[C@@H](Cc1cc(I)c(Oc2ccc(O)c(I)c2)c(I)c1)C(=O)O | inactive |  |
| CC(C)(c1ccc(O)cc1)c1ccc(O)cc1 | inactive |  |
| CCCCOC(=O)C(C)Oc1ccc(Oc2ccc(C(F)(F)F)cn2)cc1 (stereo not drawn) | inactive |  |
| CCCCC(CC)COC(=O)c1ccccc1C(=O)O (stereo not drawn) |  | 283 µM (active) |
| CC(C)(C)[C@@H](O)[C@@H](Cc1ccc(Cl)cc1)n1cncn1 |  | 88.7 µM (active) |
| CC(C)CCCCCCc1ccc(O)cc1 |  | 75.7 µM (active) |
| CSC(=O)c1cccc2nnsc12 |  | 78.6 µM (active) |
| CCCCCOC(=O)COc1cc(N2C(=O)C3=C(CCCC3)C2=O)c(F)cc1Cl | inactive |  |
| CCCCOC(=O)[C@@H](C)Oc1ccc(Oc2ccc(C(F)(F)F)cn2)cc1 |  | 52.8 µM (active) |
| CCSC(=O)N(CC(C)C)CC(C)C | inactive |  |
| COC(=O)c1ccccc1C(=O)O | inactive |  |
| O=C(O)C1(C(=O)Nc2ccc(Cl)cc2Cl)CC1 |  | 9.92 µM (active) |
| S=C(S)NCCNC(=S)S.[Mn+2].[S-]C([S-])=NCCN=C([S-])[S-].[Zn+2] | inactive |  |
| N#CSCSc1nc2ccccc2s1 |  | 16.4 µM (active) |
| C[C@]12C[C@H](O)[C@H]3[C@@H](CCC4=CC(=O)CC[C@@]43C)[C@@H]1CC[C@@H]2C(=O)CO |  | 93.8 µM (active) |

Tested on: not listed separately
Assay: Tanguay_ZF_120hpf_ActivityScore_legacy: (Legacy) Oregon State University Tanguay Lab 120 Hour Post-fertilization zebrafish Assay Score for Activity (AID 2283742);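 as to AC50: dechorionated Tropical 5D wild-type zebrafish embryos held singly per well; static exposure from 6 hpf until 120 hpf at 28 °C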
In short: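 Dechorionated Tropical 5D embryos, one per well from 6 hpf, statically exposed to 120 hpf at 28 °C in 0.64% DMSO. Mortality and malformations scored binary by brightfield microscopy; activity score combines 18 endpoints, fitted positively versus DMSO.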

| SMILES | outcome | AC50 |
| --- | --- | --- |
| O=C(c1ccc(O)cc1O)c1ccc(O)cc1O | inactive |  |
| S=C([S-])NCCNC(=S)[S-].[Mn+2] | inactive |  |
| CCNc1nc(N)nc(Cl)n1 | inactive |  |
| Oc1ccc(C(c2ccc(O)cc2)C(Cl)(Cl)Cl)cc1 |  | 30.8 µM (active) |
| CC(C)(C)[C@@H](O)[C@@H](Cc1ccc(Cl)cc1)n1cncn1 | inactive |  |
| CCCCOC(=O)[C@@H](C)Oc1ccc(Oc2ccc(C(F)(F)F)cn2)cc1 | inactive |  |
| N#CSCSc1nc2ccccc2s1 |  | 0.11 µM (active) |
| C[C@]12C[C@H](O)[C@H]3[C@@H](CCC4=CC(=O)CC[C@@]43C)[C@@H]1CC[C@@H]2C(=O)CO | inactive |  |

Tested on: not listed separately
Assay: ArunA_CellTiter_hNC: Viability Assessment in the ArunA Biomedical's Oris Neural Crest (hNC) Cell Migration Assay (AID 2283752)
In short: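 Human H9-derived neural crest stem cells were plated at 60,000 per well on Matrigel in growth medium with LIF and bFGF, incubated 16 h at 37C, then exposed to chemical for 72 h. Viability was read with CellTiter Aqueous One as loss of signal versus DMSO.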

| SMILES | AC50 | outcome |
| --- | --- | --- |
| N[C@@H](Cc1cc(I)c(Oc2ccc(O)c(I)c2)c(I)c1)C(=O)O | 33 µM (active) |  |
| CC(C)(c1ccc(O)cc1)c1ccc(O)cc1 |  | inactive |
| CC(C)CCCCCCc1ccc(O)cc1 | 5.59 µM (active) |  |
| S=C(S)NCCNC(=S)S.[Mn+2].[S-]C([S-])=NCCN=C([S-])[S-].[Zn+2] | 9.92 µM (active) |  |

Tested on: not listed separately
Assay: ArunA_CellTiter_hNP: Viability Assessment in the ArunA Biomedical's Oris Neural Crest (hNC) Cell Migration Assay (AID 2283753)
In short: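 H9-derived hNP1 neuroprogenitors, 60,000/well on Matrigel, cultured 16 h, then 72 h chemical exposure in test medium. Cell titer via CellTiter Aqueous One; positive-direction fit vs DMSO.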

| SMILES | outcome | AC50 |
| --- | --- | --- |
| N[C@@H](Cc1cc(I)c(Oc2ccc(O)c(I)c2)c(I)c1)C(=O)O | inactive |  |
| CC(C)(c1ccc(O)cc1)c1ccc(O)cc1 | inactive |  |
| CC(C)CCCCCCc1ccc(O)cc1 |  | 9.76 µM (active) |
| S=C(S)NCCNC(=S)S.[Mn+2].[S-]C([S-])=NCCN=C([S-])[S-].[Zn+2] |  | 83.4 µM (active) |

Tested on: not listed separately
Assay: ArunA_Migration_hNC: ArunA Biomedical's Oris Neural Crest (hNC) Cell Migration Assay (AID 2283755)
In short: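 Human H9-derived neural crest stem cells, 60,000/well on Matrigel, 16 h at 37C, then 72 h chemical exposure after seeding-stopper removal. Migration into detection zone read as calcein-AM fluorescence (ex494/em517), relative to DMSO.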

| SMILES | AC50 | outcome |
| --- | --- | --- |
| N[C@@H](Cc1cc(I)c(Oc2ccc(O)c(I)c2)c(I)c1)C(=O)O | 56.2 µM (active) |  |
| CC(C)(c1ccc(O)cc1)c1ccc(O)cc1 |  | inactive |
| CC(C)CCCCCCc1ccc(O)cc1 | 4.41 µM (active) |  |
| S=C(S)NCCNC(=S)S.[Mn+2].[S-]C([S-])=NCCN=C([S-])[S-].[Zn+2] | 50 µM (active) |  |

Tested on: not listed separately
Assay: ArunA_NOG_NucleusCount: ArunA Biomedical's Neurite Outgrowth (NOG) Assay for Nucleus Count (AID 2283756)
Method: ArunA_NOG (Neurite Outgrowth) is a cell-based, image-based assay that uses human H9-derived embryonic differentiated neurons (hNN). Measurements were taken 48 hours after chemical dosing in a 96-well plate.ArunA_NOG_NucleusCount is an assay component measured from the ArunA_NOG assay. It is designed to make measurements of viability related to the number of neurons, using a form of viability reporter, as detected with fluorescence intensity signals by HCS Fluorescent Imaging technology. Data from the assay component ArunA_NOG_NucleusCount was analyzed at the endpoint, ArunA_NOG_NucleusCount, in the positive analysis fitting direction relative to DMSO as the negative control and baseline of activity. Using a type of viability reporter, loss-of-signal activity can be used to understand viability. To generalize the intended target to other relatable targets, this assay endpoint is annotated to the neurodevelopment intended target family, where the subfamily is neurite outgrowth.
Chemical treatment: Differentiated hNN cells were seeded and immediately exposed to test medium for 48 h. Following chemical exposure, cell bodies were stained with Hoechst 33,258 to quantitate viable neuron count and neurites were labeled with bIII-tubulin/DyLight1 488. High content imaging assessed the neurite outgrowth endpoints: neurite total length per neuron (um), neurite count per neuron, and branch points per neurite using the methods described in (Harrill et al 2010). […] Plates were then loaded into a Cellomics ArrayScan VTI HCS reader high-content imaging system (ThermoFisher Scientific, Waltham, MA) for automated image acquisition and morphometric analyses. […] Fixed integration times for image acquisition in each channel were determined by manual sampling of control-treated wells across multiple plates. […] Nuclei with size and intensity values outside of the ranges determined a priori for viable cells were identified in the channel 1 image and rejected from further analyses. […] Neurites emerging from the selected cell bodies were then individually traced and measured. […]

| SMILES | outcome |
| --- | --- |
| N[C@@H](Cc1cc(I)c(Oc2ccc(O)c(I)c2)c(I)c1)C(=O)O | inactive |
| CC(C)(c1ccc(O)cc1)c1ccc(O)cc1 | inactive |
| S=C(S)NCCNC(=S)S.[Mn+2].[S-]C([S-])=NCCN=C([S-])[S-].[Zn+2] | inactive |

Molecular target: Luciferin 4-monooxygenase (Photinus pyralis) (UniProt P08659)
Sequence (P08659 whole entry, looked up): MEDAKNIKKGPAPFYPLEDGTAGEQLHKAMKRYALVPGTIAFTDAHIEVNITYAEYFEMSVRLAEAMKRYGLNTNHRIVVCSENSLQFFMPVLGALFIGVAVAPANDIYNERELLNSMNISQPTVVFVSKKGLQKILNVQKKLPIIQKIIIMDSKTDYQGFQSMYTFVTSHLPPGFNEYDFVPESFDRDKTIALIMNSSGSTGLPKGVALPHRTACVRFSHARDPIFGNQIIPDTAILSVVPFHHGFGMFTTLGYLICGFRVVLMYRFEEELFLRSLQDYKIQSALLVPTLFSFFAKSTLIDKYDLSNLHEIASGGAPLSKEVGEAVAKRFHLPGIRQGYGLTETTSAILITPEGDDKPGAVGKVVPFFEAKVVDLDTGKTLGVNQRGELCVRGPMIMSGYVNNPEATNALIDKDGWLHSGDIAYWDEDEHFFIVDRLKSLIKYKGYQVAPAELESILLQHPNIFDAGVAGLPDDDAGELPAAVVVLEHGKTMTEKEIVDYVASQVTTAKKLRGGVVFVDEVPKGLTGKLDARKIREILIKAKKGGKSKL
Assay: CCTE_Simmons_QuantiLum_inhib_2: CCTE's Firefly Luciferase Inhibition Assay, Simmons Lab (AID 2283767);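 as to AC50: potency for inhibitors that lower luciferase luminescence relative to DMSO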
In short: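 Recombinant firefly luciferase (5 ng/well, 200 mM potassium phosphate with 1 mg/ml BSA) was exposed to 8 concentrations from 5 nM to 87.5 uM (final, 0.5% DMSO) for 30 min at 37C in the dark. Loss of luminescence versus DMSO was read after injecting D-luciferin/ATP-analogue reagent.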

| SMILES | AC50 | outcome |
| --- | --- | --- |
| O=C(c1ccc(O)cc1O)c1ccc(O)cc1O | 47.2 µM (active) |  |
| S=C([S-])NCCNC(=S)[S-].[Mn+2] |  | inactive |
| O=C(Nc1ccc([N+](=O)[O-])cc1Cl)c1cc(Cl)ccc1O |  | inactive |
| CN(C)C(=O)Nc1ccc(Cl)c(Cl)c1 |  | inactive |
| N[C@@H](Cc1cc(I)c(Oc2ccc(O)c(I)c2)c(I)c1)C(=O)O |  | inactive |
| CC(C)(c1ccc(O)cc1)c1ccc(O)cc1 |  | inactive |
| Oc1ccc(C(c2ccc(O)cc2)C(Cl)(Cl)Cl)cc1 |  | inactive |
| CC(C)CCCCCCc1ccc(O)cc1 |  | inactive |
| CSC(=O)c1cccc2nnsc12 |  | inactive |
| S=C(S)NCCNC(=S)S.[Mn+2].[S-]C([S-])=NCCN=C([S-])[S-].[Zn+2] | 22.6 µM (active) [middle of 4 runs] | inactive |
| N#CSCSc1nc2ccccc2s1 | 0.435 µM (active) |  |
